# Results taken from PMC7862700, “An all-to-all approach to the identification of sequence-specific readers for epigenetic DNA modifications on cytosine”.
# Columns and labels:
# Assay in all cases: DAPPL (digital affinity profiling via proximity ligation, sequencing); 10 mM Tris-HCl pH 7.5, 50 mM NaCl, 1 mM DTT, 4% glycerol, room temperature, 30 min; GST-TFs on glutathione beads, 16-mer random dsDNA library, 0.1% formaldehyde crosslink after washing; high values mean tight binding
# [1] = target: T1, FLI1 (Homo sapiens, UniProt Q01543 1-452); details: protein: recombinant; tags: N-terminal GST; dsDNA, one strand shown
# T1 sequence: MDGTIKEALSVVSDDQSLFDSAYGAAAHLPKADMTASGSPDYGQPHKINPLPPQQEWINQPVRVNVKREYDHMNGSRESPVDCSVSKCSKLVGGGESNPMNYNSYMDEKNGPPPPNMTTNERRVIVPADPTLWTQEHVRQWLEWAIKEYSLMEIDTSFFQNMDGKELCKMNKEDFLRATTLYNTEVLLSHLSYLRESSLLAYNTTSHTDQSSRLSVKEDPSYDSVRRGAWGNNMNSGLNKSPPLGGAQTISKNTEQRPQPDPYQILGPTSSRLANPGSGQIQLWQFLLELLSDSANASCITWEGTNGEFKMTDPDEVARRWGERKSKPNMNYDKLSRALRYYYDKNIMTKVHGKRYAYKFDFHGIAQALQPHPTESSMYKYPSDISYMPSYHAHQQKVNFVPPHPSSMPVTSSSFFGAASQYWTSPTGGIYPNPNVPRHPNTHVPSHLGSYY
# Method in brief: (§1)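 A tag-only sample was pooled with DNA-barcoded human transcription factors that had been expressed in yeast as GST fusions and captured on glutathione beads. The pools were incubated for 30 min at room temperature with 200 nmole of a random double-stranded 16-mer DNA library in Tris/NaCl/DTT/glycerol buffer, then washed, crosslinked with 0.1% formaldehyde, proximity-ligated (BsaI/T4 ligase, 1 h, 37 °C), PCR-amplified and sequenced on an Illumina NextSeq500. Binding signal is each hexamer's read frequency for a factor divided by its frequency for the tag-only sample.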
# [2] = target: T2, ELK1 (Homo sapiens, UniProt P19419 1-428); details: protein: recombinant; tags: N-terminal GST; dsDNA, one strand shown
# T2 sequence: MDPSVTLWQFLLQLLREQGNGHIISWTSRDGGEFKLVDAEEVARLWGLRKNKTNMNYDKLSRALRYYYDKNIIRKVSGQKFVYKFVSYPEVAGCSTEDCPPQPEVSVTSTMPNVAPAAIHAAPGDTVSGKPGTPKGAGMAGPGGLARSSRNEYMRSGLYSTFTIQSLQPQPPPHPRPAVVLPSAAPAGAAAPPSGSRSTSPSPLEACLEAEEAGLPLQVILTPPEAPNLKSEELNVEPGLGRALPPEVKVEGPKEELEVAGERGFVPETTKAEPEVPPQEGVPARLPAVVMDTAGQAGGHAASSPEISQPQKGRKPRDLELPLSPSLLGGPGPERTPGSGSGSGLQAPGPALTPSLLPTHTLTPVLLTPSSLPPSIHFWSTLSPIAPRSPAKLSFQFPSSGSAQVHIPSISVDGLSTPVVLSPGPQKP
# Method in brief: as §1
# [3] = target: T3, GABPA (Homo sapiens, UniProt Q06546 1-454); details: protein: recombinant; tags: N-terminal GST; dsDNA, one strand shown
# T3 sequence: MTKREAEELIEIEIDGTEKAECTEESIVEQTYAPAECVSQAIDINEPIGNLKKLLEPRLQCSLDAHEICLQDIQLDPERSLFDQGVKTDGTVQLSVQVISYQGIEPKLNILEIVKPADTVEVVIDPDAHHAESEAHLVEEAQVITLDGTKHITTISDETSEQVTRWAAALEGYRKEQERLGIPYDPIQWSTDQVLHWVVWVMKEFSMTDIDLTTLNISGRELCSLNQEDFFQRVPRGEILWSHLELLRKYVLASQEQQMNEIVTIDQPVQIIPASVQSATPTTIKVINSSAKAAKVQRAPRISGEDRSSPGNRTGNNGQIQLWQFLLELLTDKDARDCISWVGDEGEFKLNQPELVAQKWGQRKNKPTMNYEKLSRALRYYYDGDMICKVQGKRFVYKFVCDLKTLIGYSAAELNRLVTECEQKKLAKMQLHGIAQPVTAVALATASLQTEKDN
# Method in brief: as §1
# [4] = target: T4, ERG (Homo sapiens, UniProt P11308 1-479); details: protein: recombinant; tags: N-terminal GST; dsDNA, one strand shown
# T4 sequence: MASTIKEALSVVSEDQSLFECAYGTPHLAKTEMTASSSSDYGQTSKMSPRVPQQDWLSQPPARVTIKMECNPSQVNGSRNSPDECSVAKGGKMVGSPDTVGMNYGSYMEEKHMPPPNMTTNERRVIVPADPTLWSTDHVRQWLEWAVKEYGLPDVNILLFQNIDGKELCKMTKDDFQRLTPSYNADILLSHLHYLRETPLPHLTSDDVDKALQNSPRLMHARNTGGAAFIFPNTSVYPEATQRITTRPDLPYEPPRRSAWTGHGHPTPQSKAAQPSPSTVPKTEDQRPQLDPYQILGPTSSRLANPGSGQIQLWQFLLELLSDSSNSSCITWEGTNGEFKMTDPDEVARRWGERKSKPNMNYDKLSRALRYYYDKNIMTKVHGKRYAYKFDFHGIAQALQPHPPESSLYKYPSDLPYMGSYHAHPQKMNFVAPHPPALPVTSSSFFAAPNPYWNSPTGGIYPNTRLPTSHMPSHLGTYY
# Method in brief: as §1
# [5] = target: ELF1 (Homo sapiens, UniProt P32519 1-619); details: protein: recombinant; tags: N-terminal GST; dsDNA, one strand shown
# ELF1, sequence (P32519 whole entry): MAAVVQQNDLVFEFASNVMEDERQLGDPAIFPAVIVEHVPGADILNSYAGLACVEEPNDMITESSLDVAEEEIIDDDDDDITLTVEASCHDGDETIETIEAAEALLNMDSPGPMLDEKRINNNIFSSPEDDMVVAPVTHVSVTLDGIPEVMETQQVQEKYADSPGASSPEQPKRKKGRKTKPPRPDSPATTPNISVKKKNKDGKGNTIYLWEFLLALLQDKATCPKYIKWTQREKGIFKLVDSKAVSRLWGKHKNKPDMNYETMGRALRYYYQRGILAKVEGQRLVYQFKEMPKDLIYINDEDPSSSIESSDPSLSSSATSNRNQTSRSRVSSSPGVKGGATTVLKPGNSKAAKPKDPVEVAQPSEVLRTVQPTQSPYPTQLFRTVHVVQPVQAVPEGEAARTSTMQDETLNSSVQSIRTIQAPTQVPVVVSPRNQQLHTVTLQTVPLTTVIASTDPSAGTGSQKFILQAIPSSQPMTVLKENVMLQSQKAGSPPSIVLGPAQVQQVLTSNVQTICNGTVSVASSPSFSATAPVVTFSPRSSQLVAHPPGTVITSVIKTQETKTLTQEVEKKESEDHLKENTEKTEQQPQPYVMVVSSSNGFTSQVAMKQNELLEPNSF
# Method in brief: as §1
# [6] = target: T5, EHF (Homo sapiens, UniProt Q9NZC4 1-300); details: protein: recombinant; tags: N-terminal GST; dsDNA, one strand shown
# T5 sequence: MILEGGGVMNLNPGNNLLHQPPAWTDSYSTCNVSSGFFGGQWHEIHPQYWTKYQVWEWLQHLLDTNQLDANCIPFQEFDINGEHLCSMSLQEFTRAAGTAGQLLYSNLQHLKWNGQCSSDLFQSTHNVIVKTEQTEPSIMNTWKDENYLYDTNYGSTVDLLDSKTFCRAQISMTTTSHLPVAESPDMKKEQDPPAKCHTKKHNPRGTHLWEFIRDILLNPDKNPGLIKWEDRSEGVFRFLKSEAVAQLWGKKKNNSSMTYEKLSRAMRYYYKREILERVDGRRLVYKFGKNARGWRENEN
# Method in brief: as §1
# [7] = target: SPI1 (Homo sapiens, UniProt P17947 1-270); details: protein: recombinant; tags: N-terminal GST; dsDNA, one strand shown
# Method in brief: as §1
# [8] = target: SPIB (Homo sapiens, UniProt Q01892 1-262); details: protein: recombinant; tags: N-terminal GST; dsDNA, one strand shown
# SPIB, sequence (Q01892 whole entry): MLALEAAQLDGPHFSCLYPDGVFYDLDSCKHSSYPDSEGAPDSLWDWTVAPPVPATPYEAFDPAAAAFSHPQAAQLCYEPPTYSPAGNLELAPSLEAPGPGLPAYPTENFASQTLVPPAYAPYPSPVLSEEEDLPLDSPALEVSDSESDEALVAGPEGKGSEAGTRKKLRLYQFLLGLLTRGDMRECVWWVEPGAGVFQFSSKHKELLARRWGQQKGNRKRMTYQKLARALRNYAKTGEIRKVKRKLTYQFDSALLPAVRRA
# Method in brief: as §1
# [9] = target: T6, ELK3 (Homo sapiens, UniProt P41970 1-407); details: protein: recombinant; tags: N-terminal GST; dsDNA, one strand shown
# T6 sequence: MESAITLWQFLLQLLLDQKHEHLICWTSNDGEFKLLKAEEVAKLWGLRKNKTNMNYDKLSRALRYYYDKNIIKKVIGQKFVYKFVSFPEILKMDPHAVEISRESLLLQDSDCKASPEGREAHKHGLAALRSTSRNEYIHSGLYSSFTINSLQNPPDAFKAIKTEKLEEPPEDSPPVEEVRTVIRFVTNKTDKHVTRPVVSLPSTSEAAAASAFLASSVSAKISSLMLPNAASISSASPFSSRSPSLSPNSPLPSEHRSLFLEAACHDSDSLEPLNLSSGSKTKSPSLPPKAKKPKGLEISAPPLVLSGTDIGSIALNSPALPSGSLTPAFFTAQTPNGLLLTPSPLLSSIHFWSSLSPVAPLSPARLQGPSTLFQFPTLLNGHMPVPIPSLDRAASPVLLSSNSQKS
# Method in brief: as §1
# [10] = target: T7, FEV (Homo sapiens, UniProt Q99581 1-238); details: protein: recombinant; tags: N-terminal GST; dsDNA, one strand shown
# T7 sequence: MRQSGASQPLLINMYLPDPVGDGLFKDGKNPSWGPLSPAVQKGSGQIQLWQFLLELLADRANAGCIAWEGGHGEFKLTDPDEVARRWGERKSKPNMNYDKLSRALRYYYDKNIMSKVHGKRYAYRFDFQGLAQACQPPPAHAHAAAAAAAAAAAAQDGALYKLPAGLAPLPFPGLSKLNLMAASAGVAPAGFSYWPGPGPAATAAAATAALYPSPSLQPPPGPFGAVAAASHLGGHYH
# Method in brief: as §1
# [11] = target: ETV5 (Homo sapiens, UniProt P41161 1-510); details: protein: recombinant; tags: N-terminal GST; dsDNA, one strand shown
# ETV5, sequence (P41161 whole entry): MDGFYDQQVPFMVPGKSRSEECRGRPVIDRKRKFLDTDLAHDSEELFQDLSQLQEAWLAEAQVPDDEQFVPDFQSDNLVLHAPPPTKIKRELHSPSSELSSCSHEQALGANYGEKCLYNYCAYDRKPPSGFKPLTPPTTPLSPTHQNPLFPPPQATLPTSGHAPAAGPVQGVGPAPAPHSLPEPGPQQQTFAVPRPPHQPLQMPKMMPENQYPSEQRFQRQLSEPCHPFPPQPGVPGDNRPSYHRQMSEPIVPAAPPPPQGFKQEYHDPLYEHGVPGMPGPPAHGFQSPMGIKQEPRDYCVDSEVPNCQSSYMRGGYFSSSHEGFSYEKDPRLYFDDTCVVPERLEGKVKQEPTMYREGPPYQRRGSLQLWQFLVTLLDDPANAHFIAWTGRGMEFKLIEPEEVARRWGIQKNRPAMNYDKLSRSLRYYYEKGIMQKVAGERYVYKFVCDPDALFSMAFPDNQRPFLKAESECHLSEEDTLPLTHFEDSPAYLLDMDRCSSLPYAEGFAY
# Method in brief: as §1
# [12] = target: HSF1 (Homo sapiens, UniProt Q00613 1-529); details: protein: recombinant; tags: N-terminal GST; chain copies: 3; dsDNA, one strand shown
# HSF1, sequence (Q00613 whole entry): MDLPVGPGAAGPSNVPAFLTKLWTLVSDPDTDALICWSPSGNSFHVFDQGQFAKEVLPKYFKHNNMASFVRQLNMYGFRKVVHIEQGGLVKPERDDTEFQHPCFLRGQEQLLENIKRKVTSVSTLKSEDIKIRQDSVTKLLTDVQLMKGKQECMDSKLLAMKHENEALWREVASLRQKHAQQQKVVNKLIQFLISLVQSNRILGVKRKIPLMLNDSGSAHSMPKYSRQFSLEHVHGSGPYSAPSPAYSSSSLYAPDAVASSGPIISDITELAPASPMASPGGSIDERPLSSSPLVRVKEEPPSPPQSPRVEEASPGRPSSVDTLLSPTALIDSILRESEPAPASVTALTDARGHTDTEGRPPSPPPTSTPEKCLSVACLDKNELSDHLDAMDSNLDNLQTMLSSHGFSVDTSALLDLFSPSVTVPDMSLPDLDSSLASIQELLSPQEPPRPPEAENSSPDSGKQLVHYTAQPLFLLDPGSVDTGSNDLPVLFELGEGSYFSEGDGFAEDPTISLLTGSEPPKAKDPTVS
# Method in brief: as §1
# [13] = target: T8, SPIC (Homo sapiens, UniProt Q8N5J4 1-248); details: protein: recombinant; tags: N-terminal GST; dsDNA, one strand shown
# T8 sequence: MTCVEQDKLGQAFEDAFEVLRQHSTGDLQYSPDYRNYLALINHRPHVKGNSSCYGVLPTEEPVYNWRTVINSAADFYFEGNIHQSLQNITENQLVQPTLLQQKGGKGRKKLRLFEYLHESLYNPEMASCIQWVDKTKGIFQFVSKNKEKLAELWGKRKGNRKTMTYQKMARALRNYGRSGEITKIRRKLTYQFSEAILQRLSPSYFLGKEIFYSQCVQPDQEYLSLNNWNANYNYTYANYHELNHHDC
# Method in brief: as §1
# [14] = target: ELF4 (Homo sapiens, UniProt Q99607 1-663); details: protein: recombinant; tags: N-terminal GST; dsDNA, one strand shown
# ELF4, sequence (Q99607 whole entry): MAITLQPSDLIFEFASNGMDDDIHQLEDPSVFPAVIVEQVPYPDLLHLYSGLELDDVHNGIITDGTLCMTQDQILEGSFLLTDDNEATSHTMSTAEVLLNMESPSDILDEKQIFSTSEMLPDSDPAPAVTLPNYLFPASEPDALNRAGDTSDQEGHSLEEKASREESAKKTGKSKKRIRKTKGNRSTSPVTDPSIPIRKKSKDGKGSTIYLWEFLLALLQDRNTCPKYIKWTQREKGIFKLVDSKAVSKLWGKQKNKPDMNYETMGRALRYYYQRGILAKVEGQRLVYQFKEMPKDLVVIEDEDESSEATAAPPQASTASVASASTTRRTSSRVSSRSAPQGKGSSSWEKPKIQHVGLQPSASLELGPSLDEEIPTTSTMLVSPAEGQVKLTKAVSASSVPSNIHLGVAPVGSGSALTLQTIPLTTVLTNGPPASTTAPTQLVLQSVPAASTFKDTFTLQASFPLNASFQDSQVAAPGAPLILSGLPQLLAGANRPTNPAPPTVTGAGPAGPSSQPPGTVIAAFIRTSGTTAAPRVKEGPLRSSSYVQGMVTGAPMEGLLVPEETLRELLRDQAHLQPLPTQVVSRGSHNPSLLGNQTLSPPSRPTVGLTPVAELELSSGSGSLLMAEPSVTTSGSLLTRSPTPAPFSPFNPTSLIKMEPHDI
# Method in brief: as §1
# [15] = target: T9, ELK4 (Homo sapiens, UniProt P28324-2 1-405); details: protein: recombinant; tags: N-terminal GST; dsDNA, one strand shown
# T9 sequence: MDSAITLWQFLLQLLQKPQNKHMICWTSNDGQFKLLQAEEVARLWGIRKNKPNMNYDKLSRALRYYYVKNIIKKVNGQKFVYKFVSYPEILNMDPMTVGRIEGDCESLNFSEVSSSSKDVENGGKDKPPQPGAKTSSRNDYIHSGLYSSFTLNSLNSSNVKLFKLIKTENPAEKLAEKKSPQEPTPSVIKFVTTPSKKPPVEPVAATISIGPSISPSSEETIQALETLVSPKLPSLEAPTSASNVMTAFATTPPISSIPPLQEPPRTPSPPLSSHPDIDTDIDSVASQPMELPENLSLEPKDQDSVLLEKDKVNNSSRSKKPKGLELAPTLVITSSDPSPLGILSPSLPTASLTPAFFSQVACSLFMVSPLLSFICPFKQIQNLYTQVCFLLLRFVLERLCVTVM
# Method in brief: as §1
# [16] = target: T10, ETV2 (Homo sapiens, UniProt O00321 1-342); details: protein: recombinant; tags: N-terminal GST; dsDNA, one strand shown
# T10 sequence: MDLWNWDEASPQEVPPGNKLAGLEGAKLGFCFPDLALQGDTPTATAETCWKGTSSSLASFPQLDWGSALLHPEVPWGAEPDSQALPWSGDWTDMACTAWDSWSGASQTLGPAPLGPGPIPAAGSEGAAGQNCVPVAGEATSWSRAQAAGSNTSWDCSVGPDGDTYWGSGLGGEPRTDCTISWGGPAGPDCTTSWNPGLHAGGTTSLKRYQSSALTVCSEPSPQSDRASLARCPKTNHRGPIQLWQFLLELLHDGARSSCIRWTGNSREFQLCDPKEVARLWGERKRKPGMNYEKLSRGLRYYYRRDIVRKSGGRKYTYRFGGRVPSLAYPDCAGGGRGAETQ
# Method in brief: as §1
# [17] = target: T11, ELF3 (Homo sapiens, UniProt P78545 1-371); details: protein: recombinant; tags: N-terminal GST; dsDNA, one strand shown
# T11 sequence: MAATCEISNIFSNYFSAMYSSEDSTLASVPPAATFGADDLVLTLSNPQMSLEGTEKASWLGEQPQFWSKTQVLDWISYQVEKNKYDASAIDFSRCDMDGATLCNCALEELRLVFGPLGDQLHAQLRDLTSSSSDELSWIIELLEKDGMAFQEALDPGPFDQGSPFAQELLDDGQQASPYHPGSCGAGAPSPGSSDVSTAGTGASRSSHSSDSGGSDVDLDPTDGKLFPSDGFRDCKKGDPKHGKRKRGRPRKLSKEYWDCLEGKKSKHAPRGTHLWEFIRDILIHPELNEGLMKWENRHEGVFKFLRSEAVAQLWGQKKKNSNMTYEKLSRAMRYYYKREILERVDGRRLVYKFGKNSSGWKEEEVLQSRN
# Method in brief: as §1
# [18] = target: CRX (Homo sapiens, UniProt O43186 1-299); details: protein: recombinant; tags: N-terminal GST; dsDNA, one strand shown
# CRX, sequence (O43186 whole entry): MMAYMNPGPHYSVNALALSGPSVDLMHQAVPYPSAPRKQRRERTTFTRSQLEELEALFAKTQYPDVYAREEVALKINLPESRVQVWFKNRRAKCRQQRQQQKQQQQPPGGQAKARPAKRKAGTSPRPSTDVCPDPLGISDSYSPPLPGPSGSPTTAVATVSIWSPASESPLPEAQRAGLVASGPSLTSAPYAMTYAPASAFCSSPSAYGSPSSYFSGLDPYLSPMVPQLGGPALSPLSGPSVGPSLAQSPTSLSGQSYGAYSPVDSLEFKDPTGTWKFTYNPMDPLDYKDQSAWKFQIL
# Method in brief: as §1
# [19] = target: ETV1 (Homo sapiens, UniProt P50549 1-477); details: protein: recombinant; tags: N-terminal GST; dsDNA, one strand shown
# ETV1, sequence (P50549 whole entry): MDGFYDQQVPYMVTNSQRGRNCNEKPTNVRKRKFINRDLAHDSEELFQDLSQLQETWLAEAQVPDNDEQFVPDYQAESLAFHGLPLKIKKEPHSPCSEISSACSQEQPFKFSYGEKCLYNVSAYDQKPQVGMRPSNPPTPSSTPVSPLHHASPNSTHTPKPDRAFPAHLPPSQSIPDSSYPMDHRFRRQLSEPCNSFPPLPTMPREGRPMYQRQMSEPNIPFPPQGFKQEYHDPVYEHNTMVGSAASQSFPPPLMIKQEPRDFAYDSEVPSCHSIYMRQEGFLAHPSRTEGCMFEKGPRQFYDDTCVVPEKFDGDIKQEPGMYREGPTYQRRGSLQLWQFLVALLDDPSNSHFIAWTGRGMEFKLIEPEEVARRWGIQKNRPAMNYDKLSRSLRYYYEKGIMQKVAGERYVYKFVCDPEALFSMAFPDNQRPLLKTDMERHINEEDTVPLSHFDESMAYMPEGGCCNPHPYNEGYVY
# Method in brief: as §1
sequence,measurement,setting,value
TTAATC,binding signal,[1],"1.28 fold enrichment (6-mer frequency, TF over GST control)"
same,binding signal,[2],"1.21 fold enrichment (6-mer frequency, TF over GST control)"
same,binding signal,[3],"1.2 fold enrichment (6-mer frequency, TF over GST control)"
same,binding signal,[4],"1.17 fold enrichment (6-mer frequency, TF over GST control)"
same,binding signal,[5],"1.2 fold enrichment (6-mer frequency, TF over GST control)"
same,binding signal,[6],"1.22 fold enrichment (6-mer frequency, TF over GST control)"
same,binding signal,[7],"1.21 fold enrichment (6-mer frequency, TF over GST control)"
same,binding signal,[8],"1.31 fold enrichment (6-mer frequency, TF over GST control)"
same,binding signal,[9],"1.31 fold enrichment (6-mer frequency, TF over GST control)"
same,binding signal,[10],"1.19 fold enrichment (6-mer frequency, TF over GST control)"
same,binding signal,[11],"1.23 fold enrichment (6-mer frequency, TF over GST control)"
same,binding signal,[12],"3.29 fold enrichment (6-mer frequency, TF over GST control)"
same,binding signal,[13],"1.19 fold enrichment (6-mer frequency, TF over GST control)"
same,binding signal,[14],"1.26 fold enrichment (6-mer frequency, TF over GST control)"
same,binding signal,[15],"1.43 fold enrichment (6-mer frequency, TF over GST control)"
same,binding signal,[16],"1.13 fold enrichment (6-mer frequency, TF over GST control)"
same,binding signal,[17],"1.27 fold enrichment (6-mer frequency, TF over GST control)"
same,binding signal,[18],"6.11 fold enrichment (6-mer frequency, TF over GST control)"
same,binding signal,[19],"1.33 fold enrichment (6-mer frequency, TF over GST control)"
